# Screening data from PubChem.
# Only some compounds are listed: those with a hit (about 4.4% of all), similar ones and a draw of the others.
# TIM10 inh = TIM10 yeast growth inhibition | S. cerevisiae TIM10 strain growth, BacTiter-Glo luminescence, 24 h | inhibition, % at 10 µM | 330,000 compounds, 1.4% hits | AID 463195;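 active means inhibition of 40% or more at the single tested concentration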;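 further: wild-type TIM10 isogenic control strain grown at permissive 25 °C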
# SKKanGAS inh = inhibitors of SKKanGAS S. pyogenes growth in kanamycin (SK-promoter or general growth effect). inhibition, % at 7.5 µM. 300,000 compounds, 1.3% hits. BacTiter-Glo, 6 h. AID 1662;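 active means mean replicate score, as percent of positive control median, at least 50; inconclusive means mean below 50 but one replicate at or above 50; inactive means mean and every replicate below 50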;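 further: strain carries kanamycin resistance gene driven by streptokinase promoter and grows in 40 µg/ml kanamycin; loss of luminescence reflects streptokinase promoter inhibition or plain growth inhibition; 0% = median of DMSO wells and 100% = positive control at its reference dose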
# tim23-1 inh = growth inhibitors of tim23-1 mutant yeast | 330,000 compounds, 1.3% hits | inhibition, % at 20 µM | S. cerevisiae tim23-1 growth, BacTiter-Glo luminescence, 24 h | AID 463212;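 active means growth inhibition of the mutant yeast at or above 50%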;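 further: temperature-sensitive mutant grown at 25 °C; plate controls were DMSO-treated mutant yeast for no effect and medium wells lacking yeast for full effect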
# PfHsp90 yeast 2 = reduces growth (ATP signal) of yeast expressing P. falciparum Hsp90; S. cerevisiae expressing PfHsp90, BacTiter-Glo ATP, 48 h; yeast lacking PDR1 and PDR3 efflux regulators; inhibition, % at 9.4 µM; AID 504621; 310,000 compounds, 0.32% hits;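 active means every replicate shows inhibition above about 80%, whatever the replicate mean, limit read from the data; inconclusive means mean inhibition reaches the set limit but some replicate falls short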;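 further: 0% = DMSO neutral controls and 100% = 20 µM radicicol positive controls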
# tim10-1 inh = inhibits growth of tim10-1 mutant yeast | S. cerevisiae tim10-1 ts strain growth, BacTiter-Glo, 24 h | 330,000 compounds, 2.2% hits | inhibition, % at 20 µM;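 active means inhibition of at least 40%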;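 further: mutant grown at 25 °C; 0% = DMSO wells with yeast and 100% = wells holding no yeast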
# The depositor's hits bear a star; u = inconclusive; x = not tested or not shown.
SMILES,TIM10 inh,SKKanGAS inh,tim23-1 inh,PfHsp90 yeast 2,tim10-1 inh
CC(C)Cn1c(/C=N/Nc2nc3ccccc3[nH]2)nc2ccccc21,x,96.6*,x,-4.9,x
O=C(NC1CCCCC1)C(c1ccc(F)cc1)N(C(=O)c1csnn1)C1CCCC1 (centres undefined),13.1,-4.2,23.9,-17.5,7.2
COC(=O)[C@H](CC(C)C)N(Cc1ccccc1)S(=O)(=O)N(Cc1ccc(OC)cc1)[C@@H](CC(C)C)C(=O)OC,10.7,x,27.9,-3.3,17.9
O=C(c1ccc2c(=O)n(Cc3ccc(Cl)cc3)c(=S)[nH]c2c1)N1CCOCC1,-2.9,16.4,9.0,-18.3,21.0
CN(C)CCCNS(=O)(=O)c1cc(Cl)ccc1Cl,-10.3,-15.1,16.6,x,4.7
COc1ccc(CCNC(=O)Cn2nnc(C(=O)Nc3cccc(C)c3C)c2N)cc1OC,-7.8,-4.2,-8.0,-1.3,6.1
O=C(N/N=C/c1ccc(F)cc1)c1c(O)c2ccccc2[nH]c1=O,23.4,94.5*,23.7,35.0,-7.0
O=c1cc(N2CCCCC2)c(-c2ccccc2)nn1Cc1ccc(Cl)cc1,9.5,94.2*,40.3,2.1,20.0
CC(NCCC1(Cc2ccccc2Cl)CCOC(C)(C)C1)c1cccs1 (centres undefined),13.2,1.8,19.6,-6.7,11.8
CC(C)COC(=O)c1cccc2c1-c1ccccc1/C2=N\O,25.9,73.5*,8.3,-24.9,33.6
COc1cc(Cc2cnc(N)nc2N)cc(OC)c1OC,5.8,50.6*,-2.7,-13.2,0.2
Cc1c(C(=O)NCC(c2ccco2)N(C)C)oc2c(Cl)cccc12 (centres undefined),6.8,-1.1,17.0,x,11.0
COc1cccc(C(Nc2ccccn2)c2c(NC(=O)c3ccco3)sc(C)c2C)c1 (centres undefined),22.5,4.7,14.4,24.7,29.6
C/C(=N\NC(=O)c1ccc(C)cc1C)c1ccc2c(c1)OCO2,-7.0,4.4,15.2,-10.2,-0.3
CSc1n[nH]c2nc3c(c(=O)n12)C1(CCCCC1)Cc1ccccc1-3,29.0,59.8*,35.4,-5.7,30.2
CC(C)N1C(=O)/C(=C\c2nc3ccccc3c(=O)n2-c2ccccc2)c2ccccc21,x,2.1,x,-3.4,x
O=C(Nc1ccccc1)Nc1cc(OCC(F)(F)F)cc(OCC(F)(F)F)c1,x,51.7*,x,-55.5,x
COCCn1c(N)c(C(=O)Nc2sc3c(c2C(=O)OC)CCCC3)c2nc3ccccc3nc21,13.1,57.7*,17.6,-16.5,11.0
CCOC(=O)C1=CN(Cc2ccco2)S(=O)(=O)N(C)C1CC (centres undefined),0.9,x,36.1,10.5,17.6
CCOC(=O)c1ccc(N2C(=O)CC(N3CCC(O)(c4ccc(Cl)cc4)CC3)C2=O)cc1 (centres undefined),34.2,4.5,25.1,101.3*,29.5
O=C1Nc2ccc(Cl)cc2C(C#CC2CC2)(C(F)(F)F)O1 (centres undefined),30.3,-6.6,46.3,5.1,33.7
O=C(N/N=C/c1cccc(F)c1)c1c(O)c2ccccc2[nH]c1=O,x,92.0*,x,14.3,x
COc1ccc(C2=NN(CC(=O)NCC(OC)OC)C(=O)CC2)cc1,-15.9,-2.8,4.2,12.9,-1.5
CCN1CCN(CCCNC(=O)C2CCCN(c3nc4c(C)cc(C)cc4s3)C2)CC1 (centres undefined),9.9,-2.1,-7.6,8.7,6.6
Cn1cnc([N+](=O)[O-])c1S(=O)(=O)c1cccc(Cl)c1,18.0,4.8,29.1,14.7,15.5
SMILES,TIM10 inh,SKKanGAS inh,tim23-1 inh,PfHsp90 yeast 2,tim10-1 inh
C/C(N)=C(/C#N)C(=O)CSc1nc2scc(-c3ccccc3)c2c(=O)n1C,23.9,61.9*,1.6,3.3,13.8
Cn1nnnc1SC(C(=O)Nc1ccc(F)cc1)c1ccccc1 (centres undefined),17.3,0.5,13.9,16.5,19.3
CCc1noc(C)c1C(=O)N(C)CC(=O)Nc1ccc(F)c(F)c1F,1.2,-6.0,13.3,x,5.9
Cc1ccc(NC(=O)CN2C(=O)S/C(=C\c3ccc(-c4cccc(C(=O)O)c4C)o3)C2=O)cc1,17.6,53.4*,4.7,x,16.5
CSc1cccc(NC(=O)OC2CCCCCCCCCCC2)c1,7.4,65.9*,10.6,10.8,-4.8
Fc1ccc(/C=C2\CCCC3=C2Nc2ncnn2C3c2ccc(F)cc2)cc1 (centres undefined),37.2,64.0*,31.9,x,38.1
CC(=O)Nc1cccc(NC(=O)COc2ccccc2C)c1,0.2,-2.3,-0.9,12.7,20.3
O=C(Cn1ncc(Cl)c(Cl)c1=O)NC(=O)NC1CCCCC1,18.2,x,33.3,-9.5,27.0
CN1CCN(c2nc(C(N)=O)cc(-c3ccccc3)n2)CC1,-3.7,16.3,8.3,-40.9,-2.4
CN(C)c1ccc(C(=O)Nc2nnc(-c3ccc(Cl)cc3)o2)cc1,16.9,90.8*,6.8,-67.0,3.0
O=C(NNC(=O)c1ccc(O)c(Cl)c1)c1cccc(S(=O)(=O)N2CCOCC2)c1,-5.5,1.1,6.3,8.5,12.0
O=C(Nc1nnc(-c2ccc(Br)cc2)o1)c1ccco1,-0.2,93.8*,32.0,x,-4.8
N#CCCN(C(=O)COC(=O)C12CC3CC(CC(O)(C3)C1)C2)c1ccc(F)cc1,2.3,x,-20.5,x,-7.6
CCCS(=O)(=O)N1CCCC(C(=O)Oc2ccc(Cl)cc2)C1 (centres undefined),-1.7,1.7,27.6,-15.5,22.8
O=C(CN1CCSC1=O)Nc1ccc(N2CCOCC2)cc1,-8.9,x,-8.1,24.3,-5.8
O=C(CC1SC(=Nc2ccccc2)N(CCc2c[nH]c3ccccc23)C1=O)Nc1ccccc1F (centres undefined),3.2,85.8*,9.5,-3.2,9.8
COc1ccc(C(C)=O)cc1COc1cc(C)c(Cl)c(C)c1,-0.2,50.0*,-1.0,-16.0,2.3
O=C(OCc1ccccc1)c1cccc(-c2nnn(Cc3ccccc3)n2)c1,0.7,54.6*,-3.3,7.4,33.3
CC(=NNC(=S)N1CCN(C2CCCCCC2)CC1)c1ccccn1,x,x,x,103.3*,x
COc1ccc(Cl)cc1C(=O)NC(=S)Nc1ccccc1N1CCOCC1,8.7,6.3,24.1,-4.2,15.3
C/C(=N\NC(=O)c1cc2ccccc2cc1O)c1ccc2c(c1)OCO2,12.1,80.9*,-0.7,5.4,-9.2
Cc1ccc(NC(=O)COc2cccc(Oc3ccccc3)c2)cc1S(=O)(=O)N1CCOCC1,15.0,x,30.7,-5.0,17.1
Cc1cnc(C(=O)N2CCN(c3ccc(C(F)(F)F)cn3)CC2)cn1,-0.9,1.9,-4.7,2.6,1.7
Nc1nc(-c2ccccn2)nc(N)c1Cc1ccc(Cl)cc1Cl,-9.3,114.5*,14.6,16.4,-7.1
CCOc1ccc(-n2c(O)c(/C=N/NC(=O)C3COc4ccccc4O3)c3ccccc3c2=O)cc1 (centres undefined),6.0,72.7*,-10.0,31.8,6.9
CCOc1cc(/C=N/O)cc(Br)c1OCC,9.2,-3.4,-0.2,-137.5,17.9
